# Assay results as given in the supplement of paper PMC8728848.
# Many of the other results were omitted from the sample, so the strongest signals are more common in it than they were.
# B1: SP15308B-bot-339-22-339 (Bacteroides ovatus) (protein)
# chain: NEWEDEQYEQYVSFKAPIASGSDGVTTIYVRYKDNGKVTYQLPIIVSGSTVNSQDRDIHIAVDKDTLKTLNIERFSLYRPELWYTEMEEDKYEFPETVHIPAGSCVELLNIDFNLQDIDMLEKWVLPLTIVDDGSYAYQSHPRKNYAKALLKVVPFNNYSGSYTASSMKVYTYINGKPDTNARTTDKRTGYVVDNNSIFFYAGLINEDMDKDMRKKYKINVHFKEDGTLDMKQDDPSNEMEFELIGTPTYSSTSVMDATRPYLERRYVQIMFEYDFQDFTYGGSGTEVIPIKYRVAGSMTLLRNINTQIPDEDQQIEW
# What was measured:
# Experiment in all cases: glycan array binding signal (z-score within array); higher = stronger binding
# Settings in all cases: glycan notation: IUPAC condensed, linker removed
# [1] = target: Fuc(a1-2)Gal(b1-4)[Fuc(a1-3)]GlcNAc(b1-3)Gal(b1-4)[Fuc(a1-3)]GlcNAc
# How it was run: (§1)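 Arrays were curated from the Consortium for Functional Glycomics database, 3228 in total, and kept only where the protein sequence was available. Binding is expressed as a within-array Z-score. This score was averaged across arrays of the same protein sequence at different concentrations or buffers and across linkers, and negative values can be read as non-binding.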
# [2] = target: Fuc(a1-2)[Gal(a1-3)]Gal(b1-3)GalNAc(b1-3)Gal(a1-4)Gal(b1-4)Glc
# How it was run: as §1
# [3] = target: Fuc(a1-2)[Gal(a1-3)]Gal(b1-4)GlcNAc(b1-2)Man(a1-3)[Fuc(a1-2)[Gal(a1-3)]Gal(b1-4)GlcNAc(b1-2)Man(a1-6)]Man(b1-4)GlcNAc(b1-4)[Fuc(a1-6)]GlcNAc
# How it was run: as §1
# [4] = target: Fuc(a1-2)[Gal(a1-3)]Gal(b1-4)GlcNAc(b1-3)GalNAc
# How it was run: as §1
# [5] = target: Fuc(a1-2)[GalNAc(a1-3)]Gal(b1-3)GlcNAc(b1-2)Man(a1-3)[Fuc(a1-2)[GalNAc(a1-3)]Gal(b1-3)GlcNAc(b1-2)Man(a1-6)]Man(b1-4)GlcNAc(b1-4)[Fuc(a1-6)]GlcNAc
# How it was run: as §1
# [6] = target: Fuc(a1-2)[GalNAc(a1-3)]Gal(b1-4)GlcNAc(b1-2)Man(a1-3)[Fuc(a1-2)[GalNAc(a1-3)]Gal(b1-4)GlcNAc(b1-2)Man(a1-6)]Man(b1-4)GlcNAc(b1-4)[Fuc(a1-6)]GlcNAc
# How it was run: as §1
# [7] = target: Fuc(a1-2)[GalNAc(b1-3)]Gal
# How it was run: as §1
# Fuc(a1-4)GlcNAc = target: Fuc(a1-4)GlcNAc
# How it was run: as §1
# Gal(a1-3)Gal = target: Gal(a1-3)Gal
# How it was run: as §1
# [8] = target: Gal(a1-3)Gal(b1-4)GlcNAc(b1-2)Man(a1-3)[Gal(a1-3)Gal(b1-4)GlcNAc(b1-2)Man(a1-6)]Man(b1-4)GlcNAc(b1-4)GlcNAc
# How it was run: as §1
# [9] = target: Gal(b1-3)GlcNAc(b1-3)Gal(b1-4)GlcNAc(b1-6)[Gal(b1-3)GlcNAc(b1-3)]Gal(b1-4)Glc
# How it was run: as §1
# [10] = target: Gal(b1-3)GlcNAc(b1-3)Gal(b1-4)[Fuc(a1-3)]GlcNAc
# How it was run: as §1
# [11] = target: Gal(b1-3)[Fuc(a1-4)]GlcNAc
# How it was run: as §1
# [12] = target: Gal(b1-4)GlcNAc(b1-2)Man(a1-3)[Gal(b1-4)GlcNAc(b1-2)Man(a1-6)]Man(b1-4)GlcNAc(b1-4)GlcNAc
# How it was run: as §1
# [13] = target: Gal(b1-4)GlcNAc(b1-3)Gal(b1-4)GlcNAc(b1-2)Man(a1-3)[Gal(b1-4)GlcNAc(b1-3)Gal(b1-4)GlcNAc(b1-2)Man(a1-6)]Man(b1-4)GlcNAc(b1-4)GlcNAc
# How it was run: as §1
# [14] = target: Gal(b1-4)GlcNAc(b1-3)Gal(b1-4)GlcNAc(b1-2)Man(a1-3)[Gal(b1-4)GlcNAc(b1-3)Gal(b1-4)GlcNAc(b1-2)Man(a1-6)]Man(b1-4)GlcNAc(b1-4)[Fuc(a1-6)]GlcNAc
# How it was run: as §1
# [15] = target: Gal(b1-4)GlcNAc(b1-3)Gal(b1-4)GlcNAc(b1-3)Gal(b1-4)GlcNAc(b1-2)[Gal(b1-4)GlcNAc(b1-3)Gal(b1-4)GlcNAc(b1-3)Gal(b1-4)GlcNAc(b1-6)]Man(a1-6)[Gal(b1-4)GlcNAc(b1-3)Gal(b1-4)GlcNAc(b1-3)Gal(b1-4)GlcNAc(b1-2)Man(a1-3)]Man(b1-4)GlcNAc(b1-4)[Fuc(a1-6)]GlcNAc
# How it was run: as §1
# [16] = target: Gal(b1-4)GlcNAc(b1-3)Gal(b1-4)GlcNAc(b1-3)Gal(b1-4)GlcNAc(b1-3)Gal(b1-4)GlcNAc(b1-2)Man(a1-3)[Gal(b1-4)GlcNAc(b1-3)Gal(b1-4)GlcNAc(b1-3)Gal(b1-4)GlcNAc(b1-3)Gal(b1-4)GlcNAc(b1-2)Man(a1-6)]Man(b1-4)GlcNAc(b1-4)[Fuc(a1-6)]GlcNAc
# How it was run: as §1
# [17] = target: Gal(b1-4)GlcNAc(b1-3)Gal(b1-4)GlcNAc(b1-3)Gal(b1-4)GlcNAc(b1-3)Gal(b1-4)GlcNAc(b1-3)Gal(b1-4)GlcNAc(b1-2)Man(a1-3)[Gal(b1-4)GlcNAc(b1-3)Gal(b1-4)GlcNAc(b1-3)Gal(b1-4)GlcNAc(b1-3)Gal(b1-4)GlcNAc(b1-3)Gal(b1-4)GlcNAc(b1-2)Man(a1-6)]Man(b1-4)GlcNAc(b1-4)GlcNAc
# How it was run: as §1
# [18] = target: Gal(b1-4)GlcNAc(b1-3)Gal(b1-4)GlcNAc(b1-3)Gal(b1-4)GlcNAc(b1-3)Gal(b1-4)GlcNAc(b1-3)Gal(b1-4)GlcNAc(b1-2)Man(a1-3)[Gal(b1-4)GlcNAc(b1-3)Gal(b1-4)GlcNAc(b1-3)Gal(b1-4)GlcNAc(b1-3)Gal(b1-4)GlcNAc(b1-3)Gal(b1-4)GlcNAc(b1-2)Man(a1-6)]Man(b1-4)GlcNAc(b1-4)[Fuc(a1-6)]GlcNAc
# How it was run: as §1
# [19] = target: Gal(b1-4)GlcNAc(b1-3)Gal(b1-4)GlcNAc(b1-3)Gal(b1-4)GlcNAc(b1-3)Gal(b1-4)GlcNAc(b1-3)Gal(b1-4)GlcNAc(b1-3)Gal(b1-4)GlcNAc(b1-2)Man(a1-3)[Gal(b1-4)GlcNAc(b1-3)Gal(b1-4)GlcNAc(b1-3)Gal(b1-4)GlcNAc(b1-3)Gal(b1-4)GlcNAc(b1-3)Gal(b1-4)GlcNAc(b1-3)Gal(b1-4)GlcNAc(b1-2)Man(a1-6)]Man(b1-4)GlcNAc(b1-4)GlcNAc
# How it was run: as §1
# [20] = target: Gal(b1-4)GlcNAc(b1-6)GalNAc
# How it was run: as §1
# Gal3S(b1-4)Glc6S = target: Gal3S(b1-4)Glc6S
# How it was run: as §1
# Gal6S(b1-4)GlcNAc = target: Gal6S(b1-4)GlcNAc
# How it was run: as §1
# Gal6S(b1-4)GlcNAc6S = target: Gal6S(b1-4)GlcNAc6S
# How it was run: as §1
binder,measurement,setting,value
B1,glycan array binding signal (z-score),[1],-0.601
same,glycan array binding signal (z-score),[2],-0.087
same,glycan array binding signal (z-score),[3],0.241
same,glycan array binding signal (z-score),[4],-0.515
same,glycan array binding signal (z-score),[5],-0.323
same,glycan array binding signal (z-score),[6],-0.388
same,glycan array binding signal (z-score),[7],0.15
same,glycan array binding signal (z-score),Fuc(a1-4)GlcNAc,2.58
same,glycan array binding signal (z-score),Gal(a1-3)Gal,0.449
same,glycan array binding signal (z-score),[8],3.88
same,glycan array binding signal (z-score),[9],-0.129
same,glycan array binding signal (z-score),[10],-0.548
same,glycan array binding signal (z-score),[11],-0.425
same,glycan array binding signal (z-score),[12],-0.534
same,glycan array binding signal (z-score),[13],2.8
same,glycan array binding signal (z-score),[14],2.57
same,glycan array binding signal (z-score),[15],2.24
same,glycan array binding signal (z-score),[16],7.12
same,glycan array binding signal (z-score),[17],1.84
same,glycan array binding signal (z-score),[18],0.658
same,glycan array binding signal (z-score),[19],6.94
same,glycan array binding signal (z-score),[20],0.182
same,glycan array binding signal (z-score),Gal3S(b1-4)Glc6S,-0.337
same,glycan array binding signal (z-score),Gal6S(b1-4)GlcNAc,1.87
same,glycan array binding signal (z-score),Gal6S(b1-4)GlcNAc6S,-0.252
